The source of these data is PubChem BioAssay (Tox21).

Records with an inconclusive call do not appear. Calls of active or inactive are those of the source. Unless noted, the call rests on the fitted dose curve; in most records, active means well fitted curve in the direction sought with a large enough effect in the repeat runs; inconclusive means weak or mixed curves; inactive means no such curve, though single readings can be large; an effect the other way counts as inactive or inconclusive.

Test [1] in a line: qHTS assay to identify small molecule agonists of the peroxisome proliferator-activated receptor delta (PPARd) signaling pathway - cell viability counter screen (AID 743211). Further: nearly all actives have a fitted effect of over 55% in size. Further: potency means the concentration at half of the fitted maximal effect. A digest of the protocol: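 Read-out: CellTiter-Glo luminescence, 30 min RT, measured in the same wells as the beta-lactamase reporter. Cells: GeneBLAzer PPAR delta UAS-bla HEK293H, 3000 cells/well, compound exposure 17 h at 37C.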
(In general: In qHTS, concentration-response curves come from the screen itself.)

Test [2] deals with Peroxisome proliferator-activated receptor delta (Homo sapiens) (UniProt Q03181). The test can be described thus: qHTS assay to identify small molecule agonists of the peroxisome proliferator-activated receptor delta (PPARd) signaling pathway (AID 743212; calls by dose curve). A digest of the protocol: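 Tox21 library screened in GeneBLAzer PPARd UAS-bla HEK293H cells. After compound treatment at 37 C, a FRET-based beta-lactamase substrate was applied for 2 h and fluorescence recorded.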

Test [3] is described as follows: qHTS assay to identify small molecule antagonists of the peroxisome proliferator-activated receptor delta (PPARd) signaling pathway - cell viability counter screen (AID 743213). Further: nearly all actives have a fitted effect of over 50% in size. Further: potency means the concentration at half of the fitted maximal effect. In outline: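 CellTiter-Glo was added to PPARd-bla HEK293H wells following 17 h compound treatment in the presence of 300 nM L165041. Luminescence was recorded after 30 min at room temperature.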

Test [4] has as its target Peroxisome proliferator-activated receptor delta (Homo sapiens) (UniProt Q03181). The test can be described thus: qHTS assay to identify small molecule antagonists of the peroxisome proliferator-activated receptor delta (PPARd) signaling pathway (AID 743215; active means well fitted inhibition curve with a large enough effect in the signal ratio in the repeat runs, not every such curve was filed as active; the % refers to the signal ratio;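 further: cells stimulated with agonist L165041 at 300 nM final during compound exposure; series mostly up to about 62 µM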). In outline:
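Here, a reporter line (HEK293H, beta-lactamase under a UAS) measures PPARd signaling. Compounds are tested against agonist L165041 at 300 nM final concentration over 17 h at 37 C, with fluorescence read after substrate.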

The target of test [5] is Bile acid receptor (Homo sapiens) (UniProt Q96RI1). The test can be described thus: qHTS assay to identify small molecule antagonists of the farnesoid-X-receptor (FXR) signaling pathway (AID 743217; active means well fitted inhibition curve with a large enough effect in the signal ratio in the repeat runs, not every such curve was filed as active; the % refers to the signal ratio). A digest of the protocol: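 Test compounds are pin-transferred onto FXR-bla HEK 293T cells, then chenodeoxycholic acid is added at 50 uM final. After 16 h at 37 °C, LiveBLAzer B/G substrate is applied for 2 h at room temperature and fluorescence read.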

Test [6] has the same target. The experiment in a line: qHTS assay to identify small molecule agonists of the farnesoid-X-receptor (FXR) signaling pathway (AID 743220; active means well fitted activation curve with a large enough effect in the signal ratio in the repeat runs, not every such curve was filed as active; the % refers to the signal ratio). A digest of the protocol:
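FXR-UAS-bla HEK 293T cells carrying a UAS-driven beta-lactamase reporter were plated for 5 h at 37C/5% CO2, then exposed to DMSO-dissolved Tox21 10K compounds for 16 h at 37C. A LiveBLAzer B/G FRET substrate was loaded for 2 h at room temperature before fluorescence reading.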

The nature of test [7]: qHTS assay to identify small molecule antagonists of the farnesoid-X-receptor (FXR) signaling pathway - cell viability counter screen (AID 743221; active means well fitted cell-killing curve with a large enough effect in the repeat runs, not every such curve was filed as active; further: nearly all actives have a fitted effect of over 50% in size). In outline: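 HEK 293T FXR-bla cells, 5 h pre-incubation; compound + CDCA 50 uM final, 16 h, 37 C; beta-lactamase FRET read first, then CellTiter-Glo luminescence, 30 min RT.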
In test [8] the target is Vitamin D3 receptor (Homo sapiens) (UniProt P11473). The experiment in a line: qHTS assay to identify small molecule agonists of the vitamin D receptor (VDR) signaling pathway (AID 743222; calls by dose curve). In outline: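 Tox21 cell reporter format: VDR-bla line, 16 h compound exposure in 5% CO2 at 37C, then fluorescence intensity after 2 h with LiveBLAzer B/G FRET substrate.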
The target is the same in test [9]. The experiment in a line: qHTS assay to identify small molecule antagonists of the vitamin D receptor (VDR) signaling pathway (AID 743223; active means well fitted inhibition curve with a large enough effect in the signal ratio in the repeat runs, not every such curve was filed as active; the % refers to the signal ratio). In outline: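 Beta-lactamase reporter read-out: FRET substrate fluorescence after 2 h at room temperature, following 16 h exposure of VDR-bla cells to test compound plus 3 nM (final) 1alpha,25-dihydroxyvitamin D3 agonist at 37C.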

Test [10] in a line: qHTS assay to identify small molecule agonists of the NFkB signaling pathway - cell viability counter screen (AID 1159515; calls by dose curve; further: series mostly up to about 61 µM; nearly all actives have a fitted effect of over 55% in size). A digest of the protocol: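 Tox21 library compounds were tested for cytotoxicity against NFkB-bla ME-180 cells during a 5 hr exposure at 37 C. CellTiter-Glo luminescence served as the viability read-out.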
The nature of test [11]: qHTS assay to identify small molecule agonists of the endoplasmic reticulum stress response signaling pathway (AID 1159516; active means well fitted activation curve with a large enough effect in the signal ratio in the repeat runs, not every such curve was filed as active; the % refers to the signal ratio). A digest of the protocol: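 Fluorescence at 460 and 530 nm (405 nm excitation) reports beta-lactamase from an ER stress response element in HeLa cells treated 5 hr at 37 C.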
Test [12] in a line: qHTS assay to identify small molecule agonists of the endoplasmic reticulum stress response signaling pathway - cell viability counter screen (AID 1159517; calls by dose curve; further: series mostly up to about 61 µM; nearly all actives have a fitted effect of over 50% in size). A digest of the protocol: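 In parallel with the ESRE reporter read, cytotoxicity was scored by CellTiter-Glo luminescence (30 min, room temperature) on HeLa ESRE-bla cells dosed for 5 hr.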
The nature of test [13]: qHTS assay to identify small molecule antagonists of the retinoid-related orphan receptor gamma (ROR-gamma) signaling pathway - cell viability counter screen (AID 1159520). Further: nearly all actives have a fitted effect of over 50% in size. A digest of the protocol:
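Tet-on ROR gamma CHO cells were given compounds for 2 hr, then doxycycline hyclate at 1 uM final, and incubated 16 hr at 37 C. Viability was measured as ATP content by CellTiter-Glo luminescence.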

Test [14] has as its target Nuclear receptor ROR-gamma (Homo sapiens) (UniProt P51449). The experiment in a line: qHTS assay to identify small molecule antagonists of the retinoid-related orphan receptor gamma (ROR-gamma) signaling pathway (AID 1159521). A digest of the protocol: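 Luminescence readout (ONE-Glo, 30 min RT) after 16 h doxycycline induction; loss of signal scored as antagonism. CHO cells with TET-inducible RORγ and RORE-LUC reporter; compounds added 2 h before 1 uM final doxycycline.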

Test [15] in a line: qHTS assay to identify small molecule agonists of the AP-1 signaling pathway - cell viability counter screen (AID 1159525; calls by dose curve; further: nearly all actives have a fitted effect of over 55% in size). A digest of the protocol:
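Same-well cytotoxicity counter screen of the Tox21 10K library in ME-180 cells. The readout is ATP-dependent luminescence after 5 h compound treatment. Data are normalised to DMSO and tetra n-octyl ammonium bromide controls.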

Test [16] addresses Retinoic acid receptor RXR-alpha (Homo sapiens) (UniProt P19793). The experiment in a line: qHTS assay to identify small molecule agonists of the RXR signaling pathway (AID 1159527; calls by dose curve; further: nearly all actives have a fitted effect of over 35% in size). In outline:
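Agonist mode; 9-cis retinoic acid positive control. HEK 293T UAS-bla reporter cells, 2% charcoal-stripped FBS, 16 hr compound exposure at 37 C/5% CO2. LiveBLAzer B/G FRET substrate 2 hr RT; ex 405, em 460/530 nm.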

Test [17] in a line: qHTS assay to identify small molecule agonists of the vitamin D receptor (VDR) signaling pathway - cell viability counter screen (AID 743224). A digest of the protocol: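 CellTiter-Glo viability readout on VDR-bla cells, measured after 16 h of compound treatment at 37C in the same wells.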
Test [18] is described as follows: qHTS assay to identify small molecule antagonists of the vitamin D receptor (VDR) signaling pathway - cell viability counter screen (AID 743225). Further: nearly all actives have a fitted effect of over 50% in size. In outline: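 Viability counter screen run in the same wells as the beta-lactamase reporter assay: HEK 293T VDR-UAS-bla cells, 16 h compound exposure at 37C with 3 nM (final) 1-alpha,25-dihydroxyvitamin D3. CellTiter-Glo luminescence, 30 min, room temperature.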

The nature of test [19]: qHTS assay to identify small molecule agonists of the AP-1 signaling pathway (AID 1159526; calls by dose curve).
Test [20] is described as follows: qHTS assay to identify small molecule agonists of the farnesoid-X-receptor (FXR) signaling pathway - cell viability counter screen (AID 743218). Further: nearly all actives have a fitted effect of over 45% in size. In outline:
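Quantitative HTS counter screen measuring ATP-based viability via CellTiter-Glo luminescence in HEK 293T cells carrying a UAS-driven beta-lactamase reporter, after 16 h compound exposure at 37 C.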

Sequence of Bile acid receptor (Homo sapiens) (Q96RI1 whole entry, looked up): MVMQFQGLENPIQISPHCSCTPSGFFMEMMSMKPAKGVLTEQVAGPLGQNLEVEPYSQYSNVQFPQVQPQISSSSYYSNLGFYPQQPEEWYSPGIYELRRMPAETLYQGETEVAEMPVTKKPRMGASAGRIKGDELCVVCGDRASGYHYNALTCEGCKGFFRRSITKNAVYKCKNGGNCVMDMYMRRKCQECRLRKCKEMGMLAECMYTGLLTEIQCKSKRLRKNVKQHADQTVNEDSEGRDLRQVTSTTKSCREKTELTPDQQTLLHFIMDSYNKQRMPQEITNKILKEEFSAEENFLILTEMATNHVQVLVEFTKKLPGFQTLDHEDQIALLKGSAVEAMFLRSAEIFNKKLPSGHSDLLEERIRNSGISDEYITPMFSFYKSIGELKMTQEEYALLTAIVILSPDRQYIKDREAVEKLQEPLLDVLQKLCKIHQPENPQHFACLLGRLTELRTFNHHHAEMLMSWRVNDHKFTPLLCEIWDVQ
Sequence of Peroxisome proliferator-activated receptor delta (Homo sapiens) (Q03181 whole entry, looked up): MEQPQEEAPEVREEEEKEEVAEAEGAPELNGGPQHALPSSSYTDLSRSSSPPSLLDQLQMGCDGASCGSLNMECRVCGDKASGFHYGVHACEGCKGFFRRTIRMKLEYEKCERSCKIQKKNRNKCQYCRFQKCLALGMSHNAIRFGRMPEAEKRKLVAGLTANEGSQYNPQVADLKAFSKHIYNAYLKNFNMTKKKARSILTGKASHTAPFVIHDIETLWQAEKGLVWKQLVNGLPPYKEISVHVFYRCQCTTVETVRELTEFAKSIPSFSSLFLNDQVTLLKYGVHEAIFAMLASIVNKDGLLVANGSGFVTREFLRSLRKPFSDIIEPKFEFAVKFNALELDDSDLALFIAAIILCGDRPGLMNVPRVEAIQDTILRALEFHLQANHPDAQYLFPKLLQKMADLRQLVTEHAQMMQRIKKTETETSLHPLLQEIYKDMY
Sequence of Vitamin D3 receptor (Homo sapiens) (P11473 whole entry, looked up): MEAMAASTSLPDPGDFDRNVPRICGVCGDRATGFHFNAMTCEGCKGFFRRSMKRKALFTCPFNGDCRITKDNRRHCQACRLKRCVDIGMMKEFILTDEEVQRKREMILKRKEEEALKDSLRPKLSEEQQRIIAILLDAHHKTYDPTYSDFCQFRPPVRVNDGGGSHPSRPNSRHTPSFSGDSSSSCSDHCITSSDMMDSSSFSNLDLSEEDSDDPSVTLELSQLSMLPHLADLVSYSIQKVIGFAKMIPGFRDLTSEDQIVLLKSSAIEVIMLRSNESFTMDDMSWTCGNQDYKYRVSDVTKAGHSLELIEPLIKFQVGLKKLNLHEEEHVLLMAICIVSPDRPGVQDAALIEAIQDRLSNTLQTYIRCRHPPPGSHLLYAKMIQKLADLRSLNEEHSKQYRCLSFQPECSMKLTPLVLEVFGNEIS
Sequence of Retinoic acid receptor RXR-alpha (Homo sapiens) (P19793 whole entry, looked up): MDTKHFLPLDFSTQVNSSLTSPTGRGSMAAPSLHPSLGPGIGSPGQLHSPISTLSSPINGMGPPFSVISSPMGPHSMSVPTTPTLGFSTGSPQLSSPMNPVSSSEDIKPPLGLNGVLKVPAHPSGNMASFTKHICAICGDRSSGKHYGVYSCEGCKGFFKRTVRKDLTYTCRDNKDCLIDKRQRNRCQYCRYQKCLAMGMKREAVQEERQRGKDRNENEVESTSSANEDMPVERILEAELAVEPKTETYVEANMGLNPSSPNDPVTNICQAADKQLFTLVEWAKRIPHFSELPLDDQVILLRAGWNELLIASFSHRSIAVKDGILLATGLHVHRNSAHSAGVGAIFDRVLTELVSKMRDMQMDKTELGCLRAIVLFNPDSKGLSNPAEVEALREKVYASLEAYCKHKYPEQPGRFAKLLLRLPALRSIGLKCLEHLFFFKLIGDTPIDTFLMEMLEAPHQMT

On to `C[C@@H](C1=C(CCN(C)C)Cc2ccccc21)c1ccccn1`, for which the Potency entry in test [1], in test [3], in [7], in test [9], in test [10] and in [11] was “inactive” each time. Further, the Potency result in test [13], in test [14], in test [15] and in [16] was “inactive” in each case. Besides, the result in test [2], in test [4], in [5], in test [6], in test [8] and in [12] was inactive.

As for `CCCCCCCCCCCCC(=O)O`, the Potency result in test [3], in test [17], in [18], in test [10], in [11] and in [13] was “inactive” throughout. Also, the Potency result in [14], in test [15] and in [19] was “inactive” throughout. In [12], the result was inactive.

Turning to `CC(=O)N(O)CCCCCNC(=O)CCC(=O)N(O)CCCCCNC(=O)CCC(=O)N(O)CCCCCN`, the Potency result in [1], in test [3], in test [9], in test [17], in test [18] and in test [10] was “inactive” in each case. Moreover, the Potency result in test [11], in test [13], in test [14], in [15] and in [16] was “inactive” throughout. The result in test [2], in test [4], in test [8] and in [12] was inactive.

`c1ccc(CNCc2ccccc2)cc1`: the Potency entry in test [1], in [20], in [9], in test [17], in test [18] and in [10] was “inactive” in each case. Also, the Potency result in [11], in test [13], in test [14], in [15] and in test [19] was “inactive” in each case. Moreover, the outcome in test [2], in test [4], in [8] and in test [12] was inactive.

Take `CCOC(=O)CC(C)C`: the Potency entry in test [1], in [3], in test [20], in [17], in [18] and in test [10] was “inactive” in each case. For the same compound, the Potency entry in [11], in [13], in [14], in test [15] and in test [19] was “inactive” throughout. Moreover, the compound was classed as inactive in [2], in [8] and in test [12].

As to `O=C(Nc1ccccc1)OCC(CN1CCCCC1)OC(=O)Nc1ccccc1` (stereo not drawn), the Potency in test [1] and in test [3] was 26.6 µM (active) throughout. Further, the compound was called inactive in [6], in [8] and in test [12]. Moreover, the Potency entry in [7], in test [18], in test [10], in test [11], in test [13] and in test [14] was “inactive” each time. Moreover, the Potency result in test [15] and in [19] was “inactive” throughout.

In the case of `Cc1ccc(C)o1`, the Potency entry in test [1], in test [3], in test [20], in test [9], in [17] and in test [18] was “inactive” throughout. Besides, the Potency result in [10], in [11], in test [13], in [14], in test [15] and in test [19] was “inactive” throughout. Further, the outcome in test [5], in [6], in test [8] and in [12] was inactive.

Take `CC(=O)O[C@@H]1C(=O)O[C@@H]2[C@H]1OC(=O)[C@@H]2OC(C)=O`: the Potency entry in [1], in [20], in test [7], in test [17], in test [18] and in test [10] was “inactive” in each case. Also, the Potency result in test [11], in [13], in test [14], in test [15] and in [19] was “inactive” throughout. For the same compound, the result in [2] and in test [12] was inactive.

Turning to `CN1CCN(C2=Nc3cc(Cl)ccc3Nc3ccccc32)CC1`, the call in test [5], in [6] and in test [12] was inactive. Further, the Potency result in [20], in test [18], in [10], in test [11], in test [13] and in test [14] was “inactive” each time. Also, the Potency result in test [15] and in test [19] was “inactive” each time.

On to `CC(C)(Oc1ccc(Cl)cc1)C(=O)OCCCOC(=O)C(C)(C)Oc1ccc(Cl)cc1`, for which the Potency result in test [1], in test [3], in test [20], in [7], in test [9] and in [18] was “inactive” throughout. Moreover, the Potency entry in test [10], in test [11], in test [13], in test [14], in test [15] and in test [19] was “inactive” each time. The result in test [4], in test [8] and in test [12] was inactive.
